Data on 44 compounds can be found in PubChem BioAssay AID2685 (National Center for Advancing Translational Sciences (NCATS), 2010).

Screen size: about 320,000 compounds; about 2,100 (0.66%) were called active. About 53% were inconclusive and are not listed. Calls come from the whole dose curve; as a rule, active = well fitted inhibition curve with a large enough effect in the signal ratio, with a control signal flat (not every such curve was filed as active); inconclusive = small, poorly fitted or top-dose-only effect, or effect the other way, or a change in a side signal; inactive = flat fitted curve, though single readings scatter; the % refers to the signal ratio. This excerpt belongs to a sample that is enriched for actives.
Potency is the fitted concentration of half-maximal effect.

This assay is described as follows: qHTS Assay for Lipid Storage Modulators in Drosophila S3 Cells.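 For cell number change: cells counted by Cell Tracker Red CMTPX staining in the red channel.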 For lipid storage change, negative = inhibition: % is set by controls: 0 for no effect and ±100 for the full control effect. The note with it: BODIPY lipid droplet fluorescence, 18-24 h, cells fed with added oleic acid; cell number change: measured here: cell count max response; series mostly up to 46.1 µM; lipid storage change, negative = inhibition: at the top concentration. An outline of the steps:
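Laser-scanning cytometry quantifies lipid droplet accumulation (500–530 nm total intensity; droplet/cell object ratio) in oleic acid-fed (400 uM added) Drosophila S3 cells treated with a concentration series. 20 uM Triacsin C defined 100% inhibition.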
`Cc1ccc(-c2nc(CN3CCCCC3)cc(CN3CCCCC3)c2O)cc1`: the “lipid storage change, negative = inhibition” value was -0.754% (inactive) and the cell number change was 4.96%.
As to `CCOC(=O)C1CCN(Cc2nnc(-c3ccccc3C)o2)CC1`, the “lipid storage change, negative = inhibition” value is 0.348% (inactive) and the cell number change turned out to be 14.7%.
With `CN1C(=S)SC(C)(C)C1(C)NO` (stereo unspecified), the Potency is 1.64 µM (active) and the cell number change is 0.152%.
In the case of `CCOc1ccc(NC(=O)CSc2nc(=O)n(Cc3cccnc3)c3c2CCC3)cc1`, the outcome was “inactive [at 0.0737 µM]”.
For `Cc1ccc(S(=O)(=O)NCc2ccco2)cc1C`, the Potency is 10.3 µM (active) and the cell number change is -8.6%.
With `O=[N+]([O-])c1cccc(OCCN2CCC(Cc3ccccc3)CC2)c1`, the “lipid storage change, negative = inhibition” value was 24.8% (inactive) and the cell number change amounted to 10.2%.
For the compound `CCC(C(=O)NC1CCCCC1)N(Cc1cccs1)C(=O)c1snc(C(N)=O)c1N` (stereo unspecified), the “lipid storage change, negative = inhibition” value is 23.1% (inactive).
As for `CCOc1ccc(S(=O)(=O)N2CCCC(C(=O)N3CCOCC3)C2)cc1C` (stereo unspecified), the Potency is 2.31 µM (active) and the cell number change came out at -23.5%.
As to `O=C(NCCNC(=O)c1ccccc1O)c1ccccc1O`, the Potency is 9.2 µM (active) and the cell number change is -28.8%.
Turning to `Cc1cc(C)nc(SCc2cn3c(C)cccc3n2)n1`, the compound was classed as inactive and the cell number change turned out to be 13.2%.
For `COc1ccc(C(C(=O)NCCC(C)C)N(CCO)C(=O)c2snc(C(N)=O)c2N)cc1` (stereo unspecified), the “lipid storage change, negative = inhibition” value is -5.21% (inactive) and the cell number change is -7.09%.
As for `Cc1cc(C)c(OCC(=O)Nc2ccc(S(=O)(=O)N3CCCC3)cc2)c(C)c1`, the compound was classed as inactive.
Regarding `Cc1cc(C)c(Cn2c3ccccc3c3cnn(CC(=O)NCc4ccccn4)c(=O)c32)c(C)c1`, the Potency is 14.6 µM (active) and the cell number change is 17.6%.
Consider `Cc1ccc(Cl)cc1N(CC(=O)NC1CCCC1)C(=O)c1csnn1`, for which the Potency is 0.82 µM (active) and the cell number change was 11.3%.
`Cc1ccc(S(=O)(=O)N/N=C\C=C\c2ccccc2)cc1`: the “lipid storage change, negative = inhibition” value is 7.89% (inactive).
In the case of `Cc1ccccc1N(CC(=O)NC1CCCC1)C(=O)c1csnn1`, the “lipid storage change, negative = inhibition” value is 0.767% (inactive) and the cell number change is -1.91%.
In the same order, the values of `CCCn1c(=N)n(CC(O)c2ccco2)c2ccccc21` (stereo unspecified) are -3.06% (inactive) and 16.8%.
In the same order, the values of `O=[N+]([O-])c1cccc(-c2ccc(C(=S)N3CCOCC3)o2)c1` are -17.7% (inactive) and 15.8%.
Turning to `CCOc1ccc(CN(C)C(=O)[C@H](Cc2ccccc2)NC(=O)OCc2ccccc2)cc1OC`, the Potency is 8.2 µM (active) and the cell number change was 6.3%.
Regarding `COc1cccc(C(=O)NCCS(=O)(=O)NCCc2ccc(OC)c(OC)c2)c1`, the outcome was inactive.
For the compound `CC(C)CN(C(=O)C1CCCC1)C1CCS(=O)(=O)C1` (stereo unspecified), the “lipid storage change, negative = inhibition” value was -4.14% (inactive) and the cell number change was -27.9%.
For the compound `Cc1ccc(NC(=O)c2ccc(CN3CCc4ccccc4C3)cc2)cc1`, the “lipid storage change, negative = inhibition” value was 9.69% (inactive) and the cell number change is 6%.
In the same order, the values of `O=C(c1ccc(NS(=O)(=O)c2cccc([N+](=O)[O-])c2)cc1)N1CCCCCC1` are 18.1% (inactive) and -11.1%.
In the same order, the values of `CC(C)(C)NC(=O)CN(C(=O)C(=O)Nc1ccc2c(c1)OCCO2)C(C)(C)C` are -0.996% (inactive) and -1.34%.
With `Cc1cc(C)n2c(SCCO)nnc2n1`, the outcome was inactive and the cell number change came to 8.77%.
As for `COCc1cc(C)nc(SCC(=O)Nc2ccccc2N2CCOCC2)c1C#N`, the Potency was 13 µM (active) and the cell number change was -22.4%.
`O=S(=O)(NC1=NCCC1)c1ccc(F)cc1`: the Potency is 20.6 µM (active) and the cell number change is 8.19%.
`CC(C)=CC(=O)O[C@@H]1Cc2cc3ccc(=O)oc3cc2OC1(C)C`: the “lipid storage change, negative = inhibition” value is 13.2% (inactive) and the cell number change worked out at -1.68%.
In the same order, the values of `COc1cc(CC(=O)OCC(=O)NC2CCCCC2C)cc(OC)c1OC` (stereo unspecified) are 8.4% (inactive) and -2.51%.
As to `CCOc1ccccc1CNC(=O)c1ccc(Sc2ccc(Cl)cc2)c(NC(C)=O)c1`, the “lipid storage change, negative = inhibition” value was 22.8% (inactive) and the cell number change was 7.67%.
For the compound `CN1CCN(c2ccccc2NC(=O)c2ccc(-c3ccc(Cl)c(Cl)c3)o2)CC1`, the result was inactive.
Regarding `CCc1ccc(NC(=O)Cn2c(=O)n(CCC(=O)NC3CCN(Cc4ccccc4)CC3)c(=O)c3ccccc32)cc1`, the result was inactive and the cell number change stood at 3.79%.
For `Nc1cccc2c1C(=O)N(C(=O)/C=C/c1ccc(F)cc1)C2=O`, the “lipid storage change, negative = inhibition” value is -17.9% (inactive) and the cell number change was -29.8%.
As to `O=[N+]([O-])/C=C/c1cn(Cc2ccc(F)cc2)c2ccccc12`, the Potency was 20.6 µM (active) and the cell number change was -17.9%.
As to `CCCCn1c(=O)[nH]c(=O)c2c1nc(-c1cccc(OC)c1)n2C`, the “lipid storage change, negative = inhibition” value was -6.52% (inactive) and the cell number change was -6.05%.
In the same order, the values of `CCN(CC(=O)Nc1ccc(OC)cc1)C(=O)CCc1nc2ccccc2c(=O)[nH]1` are 1.47% (inactive) and -4.18%.
For `CCCC1(C(=O)OC)NC(c2ccco2)C2C(=O)N(c3ccc(C)cc3)C(=O)C21` (stereo unspecified), the “lipid storage change, negative = inhibition” value was 0.487% (inactive) and the cell number change was 3.89%.
In the same order, the values of `O=C(NCCc1ccncc1)Nc1ccc(F)cc1` are -6.04% (inactive) and 5.19%.
In the same order, the values of `O=C(Nc1ccc(N2CCOCC2)cc1)c1cccnc1` are 6.23% (inactive) and 3.28%.
For the compound `Cn1c(CC(=O)NCCO)c(Sc2ccccc2)c2ccccc21`, the “lipid storage change, negative = inhibition” value was -11.2% (inactive) and the cell number change worked out at -10.3%.
Turning to `CCN(CC)C1CCN(Cc2cn[nH]c2-c2ccc(OC)c(F)c2)C1` (stereo unspecified), the “lipid storage change, negative = inhibition” value was 5.24% (inactive) and the cell number change is 7.18%.
On to `Nc1cccc2c1C(=O)N(C(=O)/C=C/c1cccc(F)c1)C2=O`, for which the “lipid storage change, negative = inhibition” value was -19.8% (inactive) and the cell number change stood at -23.5%.
On to `COc1ccc(N2CCN(C(=O)COC(=O)c3ccco3)CC2)cc1`, for which the “lipid storage change, negative = inhibition” value is -1.86% (inactive) and the cell number change came out at 6.24%.
On to `O=C1N(CC(=O)N2CCc3ccccc32)CCN1Cc1ccc(Cl)cc1`, for which the compound was called inactive.
